ELG1 genotoxic: induces genotoxicity in HEK293T cells with luciferase-tagged ELG1; HEK293T ELG1-luciferase reporter, luminescence, 16 h; 1.3% of 330,000 active; Potency, µM (highest dose often 46 µM), most hits filed as activators; also: nearly all actives have a fitted effect of over 60% in size
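Step 1: seed 2,000 HEK293T ELG1-luciferase cells per well. Step 2: add compound or DMSO, incubate 16 hr at 37 °C. Step 3: ONE-Glo, 30 min at room temperature, read luminescence.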
ELG1 repair inh: inhibitors of ELG1-dependent DNA repair in HEK293T cells; HEK293T ELG1-luciferase reporter, luminescence, 16 h; DNA damage induced by 5-fluorouridine; AID 504467; 2.3% of 330,000 active; Potency, µM (series often up to 46.1 µM), actives largely listed as inhibitors; also: nearly all actives have a fitted effect of over 55% in size
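Reporter activity after DNA damage by 5-fluorouridine is monitored. Compound-treated cells incubate 16 hr at 37 °C, then ONE-Glo is added for 30 min before luminescence reading.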
Rab9 promoter act: activates the Rab9 promoter. Huh7 Rab9 promoter-luciferase reporter, luminescence, 24 h. 2.8% of 320,000 active. Potency, µM (top dose mostly 9.22 µM), actives largely listed as activators; also: nearly all actives have a fitted effect of over 60% in size
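Luminescence read-out: Huh7 cells stably expressing Rab9-luciferase, treated 24 h with compound at 37 °C, then lysed with luciferase reagent for 10 min at ambient before reading.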
FLuc modulator: firefly luciferase modulation, counter-screen for miR-21 project; AID 588342; P08659; 6.9% of 360,000 active; Potency, µM (top dose mostly 57.5 µM), hits mostly inhibitors; purified FLuc, Km substrates, luminescence inhibition; also: nearly all actives have a fitted effect of over 55% in size
Target sequence (P08659 whole entry, looked up): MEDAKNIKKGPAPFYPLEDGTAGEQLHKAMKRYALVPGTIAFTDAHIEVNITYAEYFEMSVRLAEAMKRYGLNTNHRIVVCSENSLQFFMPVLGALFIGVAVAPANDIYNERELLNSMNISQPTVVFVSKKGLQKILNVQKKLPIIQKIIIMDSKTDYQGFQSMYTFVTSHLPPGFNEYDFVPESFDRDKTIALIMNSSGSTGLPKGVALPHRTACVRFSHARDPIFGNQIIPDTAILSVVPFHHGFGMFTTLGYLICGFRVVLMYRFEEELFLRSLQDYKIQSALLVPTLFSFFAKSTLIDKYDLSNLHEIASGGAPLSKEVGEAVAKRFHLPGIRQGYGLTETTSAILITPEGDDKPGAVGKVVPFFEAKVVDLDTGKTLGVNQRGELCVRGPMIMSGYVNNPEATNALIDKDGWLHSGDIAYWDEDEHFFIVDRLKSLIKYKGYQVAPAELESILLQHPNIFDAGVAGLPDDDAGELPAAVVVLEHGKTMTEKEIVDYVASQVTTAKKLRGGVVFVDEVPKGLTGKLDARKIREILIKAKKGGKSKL
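Purified P. pyralis luciferase (10nM final) with 10uM D-luciferin and 10uM ATP (Km levels) in 50mM Tris acetate pH 7.5, 10mM Mg acetate, 0.01% Tween-20, 0.05% BSA; qHTS 6-point titration, ~60 µM downward; luminescence read.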
SMN2 splice up: SMN2 splice variant enhancement; Potency, µM (top dose mostly 46.1 µM), actives largely listed as activators; 2.8% of 210,000 active; HEK293 SMN2-luciferase splicing reporter, luminescence, 30-36 h; also: nearly all actives have a fitted effect of over 55% in size
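qHTS luciferase splicing reporter: luminescence rises when SMN2 exon 7 is included in transfected HEK293 cells. Compound exposure lasted 30-36 h at 37C, with 4.5 mM final sodium butyrate as control, followed by a ONE-Glo read.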
NPC1 prom act: activators of NPC1 promoter. 2.4% of 320,000 active. AID 485313. Potency, µM (doses to about 9.22 µM), usual class: activators. Huh7 NPC1 promoter luciferase reporter, 24 h; also: nearly all actives have a fitted effect of over 60% in size
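Luminescence read-out of NPC1 promoter-driven luciferase in stably transfected Huh7 cells; compounds delivered in DMSO and left 24 h at 37C, 5% CO2, qHTS titration format.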
Of the large screens only hits and unclear results are named; the others gave an inactive call. Only some compounds are listed: those with a hit (about 9.3% of all), similar ones and a draw of the others. Calls follow the shape of the dose curve; as a rule, active = well fitted curve in the direction sought with a large enough effect; inconclusive = small, poorly fitted or top-dose-only effect, or another doubt; inactive = no such curve, though single readings can be large; an effect the other way counts as inactive or inconclusive.

COc1ccc(N(CC(=O)NC2CCCC2)C(=O)Cn2nnc(-c3ccc(C)o3)n2)c(OC)c1	none (no result: SMN2 splice up)
COc1ccc(-c2nc(CCl)cs2)cc1	ELG1 genotoxic inconclusive, ELG1 repair inh inconclusive, Rab9 promoter act inconclusive, FLuc modulator 9.5µM
CCCCn1c(=O)[nH]c(=O)c2c1nc(-c1ccc(-c3ccccc3Br)o1)n2CCOC	ELG1 repair inh 2.59µM, FLuc modulator inconclusive
Cc1ccc(NC(=S)N2CCCC2)cc1	ELG1 repair inh inconclusive, FLuc modulator inconclusive
O=C(CC1Nc2cccc3cccc(c23)NC1=O)Nc1ccc(F)cc1 (stereo not given)	none
O=C(COC(=O)C12CC3CC(CC(C3)C1)C2)NC12CC3CC(CC(C3)C1)C2	none
Cc1ccnc(N(C(=O)c2cccs2)C(=O)c2cccs2)c1	ELG1 genotoxic 2.1µM, ELG1 repair inh inconclusive, Rab9 promoter act 3.5µM, FLuc modulator 19µM, SMN2 splice up 13µM, NPC1 prom act 2.5µM
COc1cccc(NCc2cc3c(C(C)(C)C)nn(-c4ccccc4)c3[nH]c2=O)c1	none
CCc1ccc(Nc2nnc(SCC(=O)c3c(N)n(C4CC4)c(=O)[nH]c3=O)s2)cc1	ELG1 repair inh inconclusive, FLuc modulator 0.6µM (no result: SMN2 splice up)
CC(SCc1ccccc1)C(=O)Nc1ccccc1-c1ccccc1 (stereo not given)	none
Cc1ccc(C(=O)Nc2ccc3c(c2)nc2n3CCSC2)cc1	ELG1 genotoxic inconclusive, ELG1 repair inh inconclusive, Rab9 promoter act 0.562µM, FLuc modulator 2.69µM, NPC1 prom act 0.708µM (no result: SMN2 splice up)
O=C(N/N=C\CCc1ccccc1)c1ccco1	SMN2 splice up inconclusive
CC(C)NC(=O)NC(=O)COc1c(F)c(F)cc(F)c1F	none
Cc1occc1C(=O)Nc1cccc(C(F)(F)F)c1	none
COc1ccc(-c2coc3cc(O)ccc3c2=O)cc1O	ELG1 genotoxic 13µM, ELG1 repair inh inconclusive, Rab9 promoter act inconclusive, FLuc modulator 9.5µM, NPC1 prom act inconclusive (no result: SMN2 splice up)
Cc1csc(NC(=O)c2ccc(N3CCCC3=O)cc2)n1	ELG1 genotoxic 0.651µM, ELG1 repair inh inconclusive, Rab9 promoter act 0.316µM, FLuc modulator 1.9µM, SMN2 splice up 0.562µM, NPC1 prom act inconclusive
CC(=O)c1ccc(OC(C)C)c(CC(C(N)=O)C(N)=O)c1	none
O=C(CCc1nc2ccccc2[nH]1)Nc1ccc2c(c1)OCCO2	none
O=C(Nc1ccccc1O)c1cccc(NC(=O)c2ccco2)c1	ELG1 repair inh 11.6µM, FLuc modulator inconclusive (no result: SMN2 splice up)
COc1cc(/C=N/NC(=O)CSc2ccccn2)ccc1OC(C)C	ELG1 genotoxic inconclusive, ELG1 repair inh inconclusive, Rab9 promoter act inconclusive, FLuc modulator 4.3µM (no result: SMN2 splice up)
COC(=O)c1cc(CSc2nnc(-c3ccccc3)c(-c3ccccc3)n2)oc1C	ELG1 repair inh 21µM
O=C1CC(c2cccs2)Sc2nc3ccccc3n21 (stereo not given)	ELG1 genotoxic inconclusive, ELG1 repair inh inconclusive, FLuc modulator 3.4µM, SMN2 splice up inconclusive
COc1cccc(N2C(=O)CSC23C(=O)N(CC(=O)NCc2ccc(C)cc2)c2ccccc23)c1 (stereo not given)	none (no result: ELG1 genotoxic, ELG1 repair inh, Rab9 promoter act, SMN2 splice up, NPC1 prom act)
O=S(=O)(c1ccccc1)n1nc(-c2ccc(Cl)cc2)nc1NCc1ccccc1	none (no result: ELG1 genotoxic, ELG1 repair inh, Rab9 promoter act, NPC1 prom act)
C=C(C)Cn1c(SCC(=O)N/N=C/c2cccc(O)c2)nc2ccccc2c1=O	ELG1 repair inh 21µM
CCOc1cc(/C=C2\SC(=O)N=C2N)ccc1O	ELG1 genotoxic inconclusive, ELG1 repair inh inconclusive, SMN2 splice up inconclusive
c1ccc2oc(-c3ccc4nc[nH]c4c3)nc2c1	ELG1 genotoxic 21µM, ELG1 repair inh inconclusive, Rab9 promoter act 1.6µM, FLuc modulator 3.4µM, SMN2 splice up 13µM, NPC1 prom act 2.5µM
CCOC(=O)C1CCN(c2nc(N)c3c(N)nc(SCC(=O)O)cc3c2C#N)CC1	FLuc modulator 17µM (no result: SMN2 splice up)
COc1ccccc1/C=C\C=N\NC(=O)CCn1nnc2ccccc21	none
CCOC(CCn1c(SCc2cccc([N+](=O)[O-])c2)nc2ccccc2c1=O)OCC	ELG1 repair inh inconclusive
